Source: PubChem BioAssay
The source made the active and inactive calls. Unless noted, the rule behind the calls is not given here.

Legend:
[1] = resazurin metabolic signal in HepG2 cells – cell-based, resazurin fluorescence, 24 h, PK04 Diversity Set, profiling panel (AID 1172); settings: HepG2 viability, higher = more signal
[2] = budding yeast growth changes without added modifier – OD600, strain BY4716, 24 h, basal condition, primary screen (AID 1173); settings: S. cerevisiae BY4716 growth, OD600, 24 h; higher = more signal, called active from +8 up or from −8 down
[3] = viability profiling in MM1S myeloma cells – cell-based, resazurin fluorescence, basal, 24 h, PK04 Diversity Set, profiling panel (AID 1174); settings: higher = more signal, called active from +8 up or from −8 down;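 note: MM1S multiple myeloma cell line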
[4] = target: Dihydroorotate dehydrogenase (quinone), mitochondrial (Plasmodium falciparum (isolate 3D7)) (UniProt Q08210); assay: inhibition of P. falciparum DHODH – biochemical, C-terminal His tag, absorbance 600 nm, primary screen (AID 1175); settings: PfDHODH enzyme, DCIP absorbance 600 nm; higher = more signal, called active from +8 up or from −8 down;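 note: recombinant parasite enzyme with a five histidine tag at its C terminus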
[5] = inhibition of PAO1 biofilm formation – strain PAO1, LB-PBS medium, absorbance 600 nm, primary screen (AID 1176); settings: P. aeruginosa PAO1 growth/biofilm, A600, 12 h; higher = more signal
[6] = growth modulation of vineyard yeast isolate – strain RM11-1a, OD600, basal, 24 h, primary screen (AID 1177);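 note: cultures grown under basal conditions with no added stressor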; settings: S. cerevisiae RM11-1a growth, OD600, 24 h; higher = more signal, called active from +8 up or from −8 down
[7] = growth of efflux-deficient E. coli DRC39 – strain DRC39, OD650, 24 h, E. coli filamentation inducers, primary screen (AID 1178);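 note: growth measured as culture turbidity by optical density at 650 nm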; settings: E. coli DRC39 acrAB, higher = more signal, called active from +8 up or from −8 down
[8] = growth of efflux-deficient E. coli DRC39 – strain DRC39, OD650, 48 h, E. coli filamentation inducers, primary screen (AID 1179);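 note: screen aims at cell division blockers that make cells filament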; settings: E. coli DRC39 delta-acrAB growth, higher = more signal, called active from +8 up or from −8 down
[9] = viability profiling in RPMI8226 myeloma cells – cell-based, resazurin fluorescence, basal, 24 h, PK04 Diversity Set, profiling panel (AID 1180); settings: higher = more signal;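 note: RPMI8826 multiple myeloma cell line at 5000 cells per well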
[10] = target: E3 ubiquitin-protein ligase XIAP (Homo sapiens) (UniProt P98170); assay: small molecules binding XIAP protein – biophysical, small-molecule microarray, fluorescence 635 nm, primary screen (AID 1181); settings: higher = more signal;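 note: score merges 667 nm emission and signal to noise over triplicate slides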
[11] = system: XIP peptide (Xip251-270) binding; assay: XIP fragment 251-270 binding compounds – biochemical, small-molecule microarray, fluorescence 635/667 nm, 0.1 µg/mL protein, primary screen (AID 1182); settings: fluorescent protein binding, 635 nm, higher = more signal, called active from +8 up or from −8 down
XIP peptide (Xip251-270) = assay: compounds binding XIP fragment 251-270 – biochemical, small-molecule microarray, fluorescence 635/667 nm, 0.5 µg/mL protein, primary screen (AID 1183); settings: fluorescence 635 nm, higher = more signal
[12] = blood-stage malaria parasite viability loss – strain 3D7, DAPI fluorescence, 100 nL, primary screen (AID 1184);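 note: parasites grown inside human red blood cells in medium with human serum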; settings: P. falciparum 3D7 growth, 3 d, higher = more signal
[13] = target: Homeobox protein Hox-A13 (Mus musculus) (UniProt Q62424); assay: disruptors of Hoxa13 oligonucleotide interaction – biochemical, fluorescence polarization, labeled oligonucleotide, primary screen (AID 1185); settings: Hoxa13:DNA binding, 15 min, higher = more signal, called active from +8 up or from −8 down
[14] = blockers of DNA damage checkpoint Chk1 activation – imaging, HeLa, hydroxyurea, phospho-Chk1 antibody, percent positive cells, primary screen (AID 1186); settings: hydroxyurea-induced phospho-Chk1 immunofluorescence imaging, higher = more signal
[15] = blockers of DNA damage checkpoint Chk1 activation – imaging, HeLa, hydroxyurea, phospho-Chk1 nuclear intensity, primary screen (AID 1187); settings: hydroxyurea-induced phospho-Chk1 immunofluorescence imaging, higher = more signal

Sequence of Homeobox protein Hox-A13 (Mus musculus) (Q62424 whole entry, looked up): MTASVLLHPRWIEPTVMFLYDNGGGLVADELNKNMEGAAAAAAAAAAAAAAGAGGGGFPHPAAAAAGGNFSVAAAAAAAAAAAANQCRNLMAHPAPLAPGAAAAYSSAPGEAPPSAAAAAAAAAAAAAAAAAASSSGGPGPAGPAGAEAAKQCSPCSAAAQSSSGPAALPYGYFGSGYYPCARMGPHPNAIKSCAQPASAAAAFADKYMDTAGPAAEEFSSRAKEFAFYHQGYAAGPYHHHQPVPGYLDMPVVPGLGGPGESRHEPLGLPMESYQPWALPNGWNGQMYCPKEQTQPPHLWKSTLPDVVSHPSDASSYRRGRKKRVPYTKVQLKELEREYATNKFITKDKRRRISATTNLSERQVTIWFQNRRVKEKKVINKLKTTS
Sequence of Dihydroorotate dehydrogenase (quinone), mitochondrial (Plasmodium falciparum (isolate 3D7)) (Q08210 whole entry, looked up): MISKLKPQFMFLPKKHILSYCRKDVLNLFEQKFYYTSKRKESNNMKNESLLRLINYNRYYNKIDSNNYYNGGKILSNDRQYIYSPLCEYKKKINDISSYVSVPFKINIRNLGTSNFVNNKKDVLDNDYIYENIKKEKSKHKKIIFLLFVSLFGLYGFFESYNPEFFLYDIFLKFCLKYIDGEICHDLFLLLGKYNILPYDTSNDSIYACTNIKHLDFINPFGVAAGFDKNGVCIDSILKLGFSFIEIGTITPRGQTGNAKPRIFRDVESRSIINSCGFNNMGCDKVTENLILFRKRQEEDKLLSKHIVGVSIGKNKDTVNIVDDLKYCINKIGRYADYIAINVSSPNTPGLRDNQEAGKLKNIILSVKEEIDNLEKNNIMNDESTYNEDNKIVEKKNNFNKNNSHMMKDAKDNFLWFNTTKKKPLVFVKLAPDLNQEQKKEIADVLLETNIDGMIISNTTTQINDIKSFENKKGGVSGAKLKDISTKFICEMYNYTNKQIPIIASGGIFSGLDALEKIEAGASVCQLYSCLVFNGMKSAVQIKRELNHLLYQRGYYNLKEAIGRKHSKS
Sequence of E3 ubiquitin-protein ligase XIAP (Homo sapiens) (P98170 whole entry, looked up, the tested form may be a part): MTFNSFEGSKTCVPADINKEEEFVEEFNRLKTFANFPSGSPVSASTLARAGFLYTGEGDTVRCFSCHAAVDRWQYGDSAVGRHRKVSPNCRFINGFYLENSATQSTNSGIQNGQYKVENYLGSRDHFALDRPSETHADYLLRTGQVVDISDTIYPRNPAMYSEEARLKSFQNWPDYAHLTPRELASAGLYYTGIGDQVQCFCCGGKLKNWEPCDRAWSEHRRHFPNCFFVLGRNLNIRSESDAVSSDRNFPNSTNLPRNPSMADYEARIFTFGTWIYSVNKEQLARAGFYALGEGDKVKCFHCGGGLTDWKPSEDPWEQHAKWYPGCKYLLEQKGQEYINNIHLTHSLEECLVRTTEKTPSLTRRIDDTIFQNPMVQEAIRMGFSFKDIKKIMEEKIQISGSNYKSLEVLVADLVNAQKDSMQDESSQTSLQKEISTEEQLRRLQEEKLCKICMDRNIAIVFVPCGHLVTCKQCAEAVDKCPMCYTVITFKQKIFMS

| SMILES | z-score [1] | z-score [2] | z-score [3] | composite z-score [4] | z-score [5] | z-score [6] | z-score [7] | z-score [8] | z-score [9] | composite z-score [10] | composite z-score [11] | composite z-score (XIP peptide (Xip251-270)) | z-score [12] | z-score [13] | z-score [14] | z-score [15] |
| --- | --- | --- | --- | --- | --- | --- | --- | --- | --- | --- | --- | --- | --- | --- | --- | --- |
| CC(C)C[C@@H]1NC(=O)[C@H]2C[C@@H](C(=O)NCCCCCCNC(=O)CS)[C@@H](c3cccc(OCCO)c3)N2C1=O | 0.808 | -0.632 (inactive) | 0.259 (inactive) | -0.625 (inactive) | -0.145 (inactive) | 0.652 (inactive) | 0.941 (inactive) | 1.08 (inactive) | -0.258 | 0.356 | 0.821 (inactive) | 0.792 | -0.0202 | -2.77 (inactive) | 0.0162 (inactive) | 0.12 (inactive) |
| COC(=O)C[C@@H]1C[C@H](C)[C@]2(O1)C(=O)N(Cc1ccccc1)c1ccc(NC(C)=O)cc12 | -0.873 | -1.15 (inactive) | -1.19 (inactive) | 0.281 (inactive) | -0.0582 (inactive) | 0.0057 (inactive) | -0.768 (inactive) | -1.33 (inactive) | -0.888 | 0.123 | -0.16 (inactive) | 0.295 | -1.78 | -3.77 (inactive) | -0.139 (inactive) | -0.194 (inactive) |
| COc1ccc(C(=O)Nc2cccc(CN3C(=O)[C@]4(O[C@H](CC(=O)N5CCC[C@H]5CO)[C@@H]([Si](C)(C)c5ccc(OC)cc5)[C@@H]4C)c4ccccc43)c2)cc1 | -1.72 | -0.268 (inactive) | -2.7 (inactive) | -2.54 (inactive) | 0.0943 (inactive) | 0.312 (inactive) | 0.951 (inactive) | 0.441 (inactive) | -4.84 | -0.0998 | 1.64 (inactive) | 0.687 | -1.34 | -2.44 (inactive) | -0.0977 (inactive) | 0.131 (inactive) |
| CCCCC=C[C@@H](NC(=O)c1ccc(C(=O)OC)cc1)c1ccccc1 | 2.26 | 0.399 (inactive) | 1.13 (inactive) | -0.543 (inactive) | -0.567 (inactive) | 1.18 (inactive) | -0.0227 (inactive) | 0.623 (inactive) | 3.78 | -0.145 | 2.97 (inactive) | 0.0677 | -1.38 | -4.21 (inactive) | 0.492 (inactive) | 0.256 (inactive) |
| CC(C)N1C(=O)C[C@@](C(=O)NCc2ccccc2)(c2ccc([N+](=O)[O-])cc2)[C@H]1c1ccc(CO)cc1 | 0.222 | -0.228 (inactive) | 0.0372 (inactive) | 0.41 (inactive) | -0.0528 (inactive) | 0.131 (inactive) | 0.531 (inactive) | 1.23 (inactive) | 1.26 | -0.0543 | 0.168 (inactive) | 0.524 | -0.688 | -1.27 (inactive) | -0.293 (inactive) | -0.128 (inactive) |
| CN(C)C(=O)[C@@]1(CCC(=O)OC(C)(C)C)N=C(c2ccc(OCCCO)cc2)O[C@H]1c1ccccc1 | -0.299 | -0.757 (inactive) | -0.441 (inactive) | -0.507 (inactive) | 0.401 (inactive) | -0.346 (inactive) | 0.541 (inactive) | -0.353 (inactive) | 0.276 | -0.168 | 0.373 (inactive) | 0.909 | -1.8 | -5.79 (inactive) | 0.196 (inactive) | 0.0613 (inactive) |
| COCCOC(=O)N1C(=O)[C@@]2(c3cc(C#CCCO)ccc31)[C@H](c1ccc(O)cc1)N1[C@H](c3ccccc3)[C@H](c3ccccc3)OC(=O)[C@H]1[C@@H]2C(N)=O | -0.231 | 0.0254 (inactive) | -0.644 (inactive) | -0.294 (inactive) | 0.911 (inactive) | 0.565 (inactive) | 0.145 (inactive) | 0.138 (inactive) | -1.08 | -0.0272 | 0.599 (inactive) | 0.77 | -0.662 | -5.33 (inactive) | -0.296 (inactive) | -0.841 (inactive) |
| CC(C)C(=C=CC[C@@H](O)c1ccccc1OCCO)C[C@@H](O)c1ccccn1 | -0.347 | -1.09 (inactive) | 0.0716 (inactive) | -9.29 (active) | 0.142 (inactive) | -0.435 (inactive) | -0.749 (inactive) | -0.628 (inactive) | 0.221 | 0.0709 | 2.26 (inactive) | 0.499 | -1.35 | -4.89 (inactive) | 0.0231 (inactive) | 0.215 (inactive) |
| N#Cc1ccc(NN2C(C(O)C3CCCCC3)C=CC3C(=O)N(c4ccccc4)C(=O)C32)cc1 (stereo not given) | -0.779 | -0.394 (inactive) | -0.668 (inactive) | -0.177 (inactive) | 1.14 (inactive) | -0.28 (inactive) | -0.427 (inactive) | -0.673 (inactive) | -0.848 | 0.262 | 0.769 (inactive) | 0.694 | 0.898 | -2.14 (inactive) | -0.14 (inactive) | -0.0947 (inactive) |
| CC(C)CNC(=O)[C@@H]1c2ccccc2C(=O)N(Cc2cc(C(F)(F)F)cc(C(F)(F)F)c2)[C@H]1c1ccc(CO)cc1 | -1.16 | 0.578 (inactive) | 0.889 (inactive) | -0.697 (inactive) | -0.171 (inactive) | 0.927 (inactive) | 0.898 (inactive) | 0.343 (inactive) | 1.29 | -0.198 | -0.133 (inactive) | -0.308 | -1.2 | -1.46 (inactive) | -0.236 (inactive) | 0.21 (inactive) |
